Screening data as filed in PubChem BioAssay.
Compounds with a hit are over-represented: about 12% of the library has one in this group of screens.
JMJD2A Tudor – JMJD2A Tudor domain (human) inhibition | Potency, µM (highest dose often 114 µM), without a hit: at the highest dose activity change, negative = inhibition, actives largely listed as inhibitors | 4.4% of 390,000 active | AlphaScreen JMJD2A-Tudor / H3K4me3 peptide binding | O75164; also: % is scaled to controls: 0 for no effect and ±100 for the full control effect; nearly all actives have a fitted effect of over 50% in size
Sfp PPTase inh – Sfp phosphopantetheinyl transferase inhibition. Biochemical Sfp PPTase activity, qHTS. Potency, µM, for the others: largest response in the series, negative = inhibition, actives largely listed as inhibitors. 3.5% of 310,000 active;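 also: the enzyme is Sfp with the accession as filed and its product quenches rhodamine fluorescence; 0% = enzyme reaction without inhibitor and -100% = no enzyme wells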
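Sfp 15 nM + cpd, 15 min RT; start w/ rhodamine-CoA 5 uM, BHQ-2-YbbR 12.5 uM (final); 50 mM Hepes pH 7.6, 10 mM MgCl2, 0.01% NP-40, 0.01% BSA; read 525/598 nm at 0 and 30 min.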
BAZ2B inh – inhibitors of human BAZ2B bromodomain; 4.4% of 360,000 active; AlphaScreen BAZ2B-H3K14Ac peptide displacement; Potency, µM (top dose mostly 114 µM), for the others: at the top dose activity change, negative = inhibition, usual class: inhibitors; Q9UIF8; also: % is scaled to controls: 0 for no effect and ±100 for the full control effect; nearly all actives have a fitted effect of over 60% in size
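Complex of BAZ2B and biotin-H3K14Ac (50 nM apiece) forms over 30 min at RT, then faces library compounds up to 110 uM for another 30 min; AlphaScreen beads added, 20 min dark incubation, luminescence read.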
L3MBTL1 block – inhibitors of human L3MBTL1 | Q9Y468 | AlphaScreen L3MBTL1–H3K9me1 peptide binding | Potency, µM (top dose mostly 57.1 µM), without a hit: at the highest dose activity, negative = inhibition, usual class: inhibitors | 0.66% of 230,000 active; also: % is scaled to controls: 0 for no effect and ±100 for the full control effect; nearly all actives have a fitted effect of over 60% in size
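Read-out is AlphaScreen signal from streptavidin donor and nickel chelate acceptor beads (10 ug/mL final each) bridging L3MBTL1 (50 nM) and biotinylated K9-monomethylated H3(1-15) peptide (75 nM), after 30 min compound exposure at room temperature.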
HP1b chromo inh – blocks HP1-beta chromodomain binding to methylated histone tails; P83916; AlphaScreen HP1-beta / biotin-H3K9me3 peptide binding; Potency, µM (highest dose often 114 µM), for the others: at the top dose activity change, negative = inhibition, hits mostly inhibitors; 0.56% of 390,000 active; also: nearly all actives have a fitted effect of over 70% in size
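HP1-beta protein (50 nM final) preincubated 30 min at room temperature with biotinylated H3(1-18)K9me3 peptide (50 nM) in PBS pH 7.4, 0.01% Tween-20, then compound added for 30 min. AlphaScreen streptavidin donor/nickel chelate acceptor beads (10 ug/mL final), 30 min dark, luminescence read.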
G9a inh – blocks human histone lysine methyltransferase G9a | G9a H3K9 monomethylation, AlphaScreen, 2 h | Potency, µM (highest dose often 102 µM), for the others: top-dose activity, negative = inhibition, usual class: inhibitors | 8.8% of 350,000 active | AID 504332; also: % is scaled to controls: 0 for no effect and ±100 for the full control effect; nearly all actives have a fitted effect of over 75% in size
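AlphaScreen detection with an anti-monomethyl H3K9 antibody quantified product after a 2 h room-temperature reaction containing 500 nM biotinylated H3K9 peptide, 20 µM SAM and 20 nM enzyme, which had been preincubated 15 min with compound.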
An asterisk follows results filed as active; ! = not active in a repeat; [ ] = dose if it differs, or a comment. Calls follow the shape of the dose curve; as a rule, active = well fitted curve in the direction sought with a large enough effect; inconclusive = small, poorly fitted or top-dose-only effect, or another doubt; inactive = no such curve, though single readings can be large; an effect the other way counts as inactive or inconclusive. Potency is read from the fitted curve at half-maximal effect.

How did CC(C)C(=O)Nc1cccc(C(=O)Nc2nnc(CC(C)(C)C)s2)c1 do in these assays?
JMJD2A Tudor: -3%; BAZ2B inh: 1%; HP1b chromo inh: 40%; G9a inh: -30%[59 µM]

Results for CCS(=O)(=O)N1CCN(Cc2c[nH]c3ccccc23)CC1 ?
JMJD2A Tudor: 1.1µM*; Sfp PPTase inh: -10%; BAZ2B inh: 56µM*; L3MBTL1 block: 11%; HP1b chromo inh: inconclusive; G9a inh: 14µM*

Results for COc1ccc(NC(=O)C2CCN(C(=O)c3cccs3)CC2)c(OC)c1 ?
JMJD2A Tudor: 28µM*; Sfp PPTase inh: 15%; BAZ2B inh: -32%; L3MBTL1 block: 3%; HP1b chromo inh: inconclusive; G9a inh: 7%[12.7 µM]

How did O=C(O)c1ccc(COc2ccccc2/C=C2/NC(=O)N(c3cccc(Cl)c3)C2=O)cc1 do in these assays?
JMJD2A Tudor: inconclusive; Sfp PPTase inh: -3%; BAZ2B inh: 79µM*; L3MBTL1 block: -6%; HP1b chromo inh: inconclusive; G9a inh: -15%[59 µM]

Results for Cc1[nH]c2ccc(C(=O)N3CCCC3)cc2c1C ?
JMJD2A Tudor: -10%; Sfp PPTase inh: 2%; BAZ2B inh: -20%[57.1 µM]; HP1b chromo inh: 29%; G9a inh: -36%

How did CC(=O)N1CCN(c2ccc(NS(=O)(=O)c3ccc4c(c3)CC(=O)N4)cc2)CC1 do in these assays?
JMJD2A Tudor: 126µM*

How did COc1ccccc1N1CCN(/N=C/c2ccc(C(=O)O)cc2)CC1 do in these assays?
JMJD2A Tudor: -17%; Sfp PPTase inh: 18%; BAZ2B inh: 1%; HP1b chromo inh: 32%; G9a inh: -8%

How did COc1ccc(-c2nc(CCl)cs2)cc1OC do in these assays?
JMJD2A Tudor: inconclusive; Sfp PPTase inh: -10%; BAZ2B inh: -25%; HP1b chromo inh: 35%; G9a inh: 20µM*

How did C#CCOCCOCCOCCNc1nc(N2CCN(C(=O)[C@H](CCCCN)n3cc(CN)nn3)CC2)nc(N2CCN(C(=O)[C@H](CCC(=O)O)n3cc(CN)nn3)CC2)n1 do in these assays?
JMJD2A Tudor: inconclusive; L3MBTL1 block: 1%; HP1b chromo inh: 37%

Results for CCOc1ccccc1CNC(=O)c1cnc2sc(N3CCCC3)nn2c1=O ?
JMJD2A Tudor: -8%; BAZ2B inh: -8%; HP1b chromo inh: -16%; G9a inh: 14%[59 µM]

Results for C[N+]1(C)CCC(=C2c3ccccc3CC(=O)c3sccc32)CC1 ?
JMJD2A Tudor: -22%; Sfp PPTase inh: 6%; BAZ2B inh: 7.1µM*; L3MBTL1 block: inconclusive; HP1b chromo inh: 21%; G9a inh: 6.3µM*

How did CC(=O)/C(N=Nc1ccc(C(=O)O)cc1[N+](=O)[O-])=C(\C)O do in these assays?
JMJD2A Tudor: -17%; Sfp PPTase inh: -5%; BAZ2B inh: 56µM*; HP1b chromo inh: 21%; G9a inh: inconclusive

How did N#Cc1cc(-c2ccccc2)[nH]c1-c1nccc2ccccc12 do in these assays?
JMJD2A Tudor: -14%; Sfp PPTase inh: 15%; BAZ2B inh: -12%; L3MBTL1 block: -1%; HP1b chromo inh: 42%; G9a inh: 16%

How did CC#CCC1(C(=O)OC)C(=O)NC[C@H]1c1ccccc1 (stereo not given in full) do in these assays?
Sfp PPTase inh: 6%

What do the screens show for `O=C(NCCN1CCOCC1)NC1(C(F)(F)F)Oc2ccc(Cl)cc2O1` (stereo not given)?
JMJD2A Tudor: 40µM*; Sfp PPTase inh: -34%; BAZ2B inh: 2%; L3MBTL1 block: 5%; HP1b chromo inh: 34%; G9a inh: 10µM*

What do the screens show for `CCCCNC(=O)c1nn(C)c2c1CSc1ccccc1-2`?
JMJD2A Tudor: inconclusive; BAZ2B inh: inconclusive; HP1b chromo inh: -9%; G9a inh: 16µM*

Results for CCC(c1nnnn1CCc1ccccc1)N(Cc1ccco1)Cc1cc2cccc(C)c2[nH]c1=O (stereo not given) ?
JMJD2A Tudor: -22%; Sfp PPTase inh: 1%; BAZ2B inh: inconclusive; HP1b chromo inh: 7%; G9a inh: 0%[12.7 µM]

Results for COC(=O)C1=C(C)N(Cc2ccccc2)C(=NCC(C)C)N[C@H]1c1ccccc1 ?
JMJD2A Tudor: -32%; Sfp PPTase inh: 17%; BAZ2B inh: 6%; L3MBTL1 block: 6%; HP1b chromo inh: -7%; G9a inh: 50µM*!

Results for Cc1ccc(NC(=O)c2ccccc2OCc2ccc([N+](=O)[O-])cc2)nc1 ?
JMJD2A Tudor: -21%; Sfp PPTase inh: 18%; BAZ2B inh: -30%; L3MBTL1 block: -3%[11.4 µM]; HP1b chromo inh: 26%; G9a inh: -39%

How did Cc1ccc(S(=O)(=O)c2cn(C)c3cc(N4CCOCC4)c(F)cc3c2=O)c(C)c1 do in these assays?
JMJD2A Tudor: -15%; BAZ2B inh: -2%; HP1b chromo inh: 16%; G9a inh: 0%[59 µM]

What do the screens show for `Cc1ccc(C)c(CN2C(=O)c3ccccc3S(=O)c3ccc(C(=O)NCCc4ccc(Cl)cc4)cc32)c1` (stereo not given)?
JMJD2A Tudor: -6%; BAZ2B inh: -11%; HP1b chromo inh: 19%; G9a inh: -28%[59 µM]

What do the screens show for `COc1cc(OC)c(OC)cc1/C=N/N(C)c1ccccc1`?
JMJD2A Tudor: 45µM*; Sfp PPTase inh: inconclusive; BAZ2B inh: 32µM*; HP1b chromo inh: 16µM*; G9a inh: 8.9µM*

Results for CCn1c(=O)n(-c2ccc(F)c(Cl)c2)c(=O)c2sc3ccccc3c21 ?
JMJD2A Tudor: -5%; BAZ2B inh: -11%; HP1b chromo inh: 29%; G9a inh: 6%[59 µM]

What do the screens show for `CSCC[C@H](NC(=O)N1C[C@H]2C[C@@H](C1)c1cccc(=O)n1C2)C(=O)Nc1ccc(NC(C)=O)cc1`?
JMJD2A Tudor: -14%; Sfp PPTase inh: 11%; BAZ2B inh: -2%; L3MBTL1 block: 8%; HP1b chromo inh: 5%; G9a inh: 38%

What do the screens show for `COc1ccccc1/C=C/C=N/n1c(-c2cc(-c3ccccc3)n[nH]2)n[nH]c1=S`?
JMJD2A Tudor: inconclusive; Sfp PPTase inh: 0%; BAZ2B inh: -16%; L3MBTL1 block: -7%; HP1b chromo inh: 14%; G9a inh: inconclusive

Results for COc1ccc(Cl)cc1NC(=O)CN(C)C(=O)c1ccc(COc2ccccc2)cc1 ?
JMJD2A Tudor: -19%; BAZ2B inh: 4%; L3MBTL1 block: 6%; HP1b chromo inh: 11%; G9a inh: 2%

Results for CCN(CCCNC(=O)CN1N=C(c2ccccc2)CCC1=O)c1cccc(C)c1 ?
JMJD2A Tudor: inconclusive; BAZ2B inh: inconclusive; HP1b chromo inh: inconclusive; G9a inh: 14µM*
